Screening data: PubChem, National Center for Advancing Translational Sciences (NCATS)
AmpC nodet inh: Promiscuous and Specific Inhibitors of AmpC Beta-Lactamase (assay without detergent); Potency, µM (titrated, usually from 28.7 µM), inactives show at the highest dose activity change, negative = inhibition; AmpC nitrocefin hydrolysis, absorbance 480 nm, no detergent; 71,000 compounds, 1.8% hits; also: % of control where 0% means no effect
Target sequence (P00811 whole entry, looked up): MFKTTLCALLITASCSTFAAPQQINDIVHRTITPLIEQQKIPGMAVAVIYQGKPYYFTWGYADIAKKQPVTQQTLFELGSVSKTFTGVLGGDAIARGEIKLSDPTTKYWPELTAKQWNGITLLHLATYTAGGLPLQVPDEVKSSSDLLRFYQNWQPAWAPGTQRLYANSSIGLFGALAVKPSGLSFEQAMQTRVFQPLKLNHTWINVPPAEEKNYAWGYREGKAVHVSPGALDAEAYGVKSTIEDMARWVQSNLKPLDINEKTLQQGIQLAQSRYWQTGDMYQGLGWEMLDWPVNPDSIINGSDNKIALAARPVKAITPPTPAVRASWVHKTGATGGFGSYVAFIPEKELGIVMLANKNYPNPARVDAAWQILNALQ
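AmpC in 20 mM phosphate buffer pH 7.0 was preincubated 15 min at room temperature with compounds. Nitrocefin (800 uM stock) was then added and hydrolysis followed at 480 nm every 20 s for 4 min.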
LT uptake inh: qHTS Assay for Anthrax Lethal Toxin Internalization | Cells, anthrax lethal toxin internalization, FRET ratio (460/530) | Potency, µM (series often up to 40 µM), for inactives: top-dose activity change, negative = inhibition, actives largely listed as inhibitors | 70,000 compounds, 0.67% hits | AID 912, 2007; also: % is scaled to controls: 0 for no effect and ±100 for the full control effect; nearly all actives have a fitted effect of over 50% in size
AmpC det inh: Promiscuous and Specific Inhibitors of AmpC Beta-Lactamase (assay with detergent). Potency, µM (doses to about 28.7 µM), for the others: at the highest dose activity change, negative = inhibition. P00811. purified AmpC, nitrocefin hydrolysis with detergent. 71,000 compounds, 0.09% hits. AID 584, 2007; active = well fitted curve in the direction sought with a large enough effect; inconclusive = small, poorly fitted or top-dose-only effect; also: % is scaled to controls: 0 for no effect and ±100 for the full control effect
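E. coli AmpC (5.3 nM) in 20 mM phosphate pH 7.0 with 0.01% Triton X-100, preincubated 15 min RT with compound; nitrocefin (2 uL of 800 uM stock) hydrolysis followed by 480 nm absorbance every 20 s over 4 min.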
Prx2 Sm inh: Schistosoma Mansoni Peroxiredoxins (Prx2). Schistosoma mansoni peroxiredoxin 2 (Prx2). S. mansoni Prx2 activity coupled to TGR/GSH (TGR is thioredoxin glutathione reductase), NADPH fluorescence loss, qHTS. Potency, µM. 65,000 compounds, 0.07% hits. AID 448, 2006
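Prx2 inhibition was measured as reduced NADPH consumption when electrons flowed from NADPH through TGR and glutathione to Prx2 and H2O2. Plates were read kinetically over 8 min; enzyme reagents were held at 4 deg C during dispensing.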
* = called active by the depositor; ? = inconclusive; . = not tested or not shown; + = active, no number; ! = repeats disagree; [ ] = another dose, or the depositor's remark. Sampled rows, rich in hits. Any-hit rate of the full collection: about 2.6%. Unless noted, calls follow the shape of the full dose curve. Potency is read from the fitted curve at half-maximal effect.

SMILES | AmpC nodet inh | LT uptake inh | AmpC det inh | Prx2 Sm inh
COc1ccc(-c2cc(CCCC(=O)NCc3ccccn3)no2)cc1 | 3.16µM*[single pt active] | -14.0% | 13.7% | >57
O=C(Cc1cc(=O)[nH]c(=O)[nH]1)NCC1CCCO1 (stereo not given) | 71.3% | 3.98µM* | 9.4% | >57
N[C@@H](Cc1nn[nH]n1)C(=O)O | -11.9%[5.75 µM] | -12.8%[8 µM] | -1.5%[5.75 µM] | >57
Cc1cc(O)c(C(C)(C)C)cc1Sc1cc(C(C)(C)C)c(O)cc1C | 12.6µM* | ? | 5.7% | .
N#Cc1nc(-c2ccccc2F)oc1N1CCCC1 | 14.1% | 3.7% | -3.6% | >57
Cn1nc(CC(=O)NC2CCCCCC2)c2ccccc2c1=O | 3.16µM*[single pt active] | ? | 11.4% | >57
Cn1c(C(=O)NCCN2CCOCC2)cc2c(=O)n(C)c3ccccc3c21 | 106.0% | -17.5% | 9.8% | >57
O=C(COC(=O)c1cccc(NC(=O)c2ccco2)c1)c1ccc(Br)cc1 | -24.4% | 12.6µM* | 0.6% | >57
C=C(C)CNCCN | -7.3%[5.75 µM] | ? | -2.6%[5.75 µM] | >57
CCn1cc(C(=O)NC2CCCCC2)c(=O)c2cc(S(=O)(=O)N(C)C)ccc21 | 3.98µM*[single pt active] | -9.4% | 10.7% | >57
Cc1cc(Cl)ccc1OCC(=O)Nc1ccccc1N1CCOCC1 | 7.7% | 15.8µM* | -3.3% | >57
N#C/C(=C\c1ccc(O)c(O)c1)C(=O)Nc1ccccc1 | ? | 25.1µM* | -4.8% | >57
CN1CCN(C(=O)c2cn(C)c3ccc(S(=O)(=O)N(C)C4CCCCC4)cc3c2=O)CC1 | 27.3% | -22.6% | 12.3% | >57
Brc1ccccc1CN1CCC(N2CCCCC2)CC1 | -19.9% | 10µM* | 6.1% | .
COC(=O)CSc1nc2ccc(NC(=O)CSc3nnnn3Cc3ccccc3)cc2s1 | ? | 5.01µM* | -0.3% | .
Cc1cnc(CNc2cc(-c3ccccc3Cl)ncn2)cn1 | 16.6% | -3.8% | 9.7% | >57
Cc1ccc2c(CC(=O)Nc3sccc3C(N)=O)coc2c1 | 12.6µM*[single pt active] | -11.6% | -1.8% | >57
CC(C)(C)c1ccc([C@@H](O)CCCN2CCC(C(O)(c3ccccc3)c3ccccc3)CC2)cc1 | 10.4%[12.8 µM] | ? | -0.9%[12.8 µM] | >57
N[C@@H](Cc1ccc(O)c(O)c1)C(=O)O | -10.6%[12.8 µM] | -10.0%[3.58 µM] | 1.0%[12.8 µM] | >57
COc1ccc(-c2cc(C(F)(F)F)nc(N3CCN(c4ccccc4)CC3)n2)cc1OC | 0.3% | 13.9% | 17.6% | >57
Cc1cc(NC(=O)CSc2nc(C(C)C)nc3sc(C)c(C)c23)no1 | 9.7% | -3.2% | -1.5% | >57
CC(C)[C@@H](CC(=O)N[C@@H]1CCCC[C@H]1C(=O)N[C@H](CC(=O)N[C@@H](CCC(=O)O)CC(=O)O)Cc1c[nH]c2ccccc12)NC(=O)C[C@H](CO)NC(=O)[C@@H]1CCCC[C@H]1N | 116.6% | -5.7% | -2.6% | >57
CCCCC[C@H](CC(=O)NO)C(=O)N[C@@H](C(=O)N1CCC[C@H]1CO)C(C)C | -1.3% | 4.3% | 2.5% | >57
Cc1cc(O)ccc1Nc1nc2ccccc2nc1Nc1ccc(O)cc1C | 12.6µM* | 15.6% | 3.9% | .
N#C/C(C(=O)c1ccccc1)=C1/SC=C(N)N1c1ccccc1 | 12.6µM* | -29.2% | 11.0% | >57
SMILES | AmpC nodet inh | LT uptake inh | AmpC det inh | Prx2 Sm inh
CN(C)c1oc(-c2ccccc2F)nc1C#N | 3.98µM*[single pt active] | -3.2% | 12.7% | >57
CC(=O)OC[C@@H]1O[C@H](C/C=N\OC[C@@H](C)[C@H](OCc2ccccc2)C(C)C)C=C[C@@H]1OC(C)=O | . | 0.3%[8 µM] | . | .
O=C(NCCN1CCN(c2ccccc2)CC1)C1CCCN(S(=O)(=O)c2cnc[nH]2)C1 (stereo not given) | 2.51µM*[single pt active] | -7.4% | 9.7% | >57
CCOC(=O)C1=C(C)Nc2nnnn2C1c1ccc(OC)c(Br)c1 (stereo not given) | 3.98µM*[single pt active] | -3.4% | 6.5% | >57
CCOC(=O)Cn1c(=O)oc2cc(S(=O)(=O)NCc3ccccn3)ccc21 | 16.6% | 9.1% | 11.9% | >57
O=c1cc(-c2ccccc2)oc2cc(O)cc(O)c12 | -12.1%[12.8 µM] | -4.9%[3.58 µM] | -1.0%[12.8 µM] | >57
CC1CCCCN1CCNC(=O)CC1Oc2ccccc2NC1=O (stereo not given) | 2.51µM*[single pt active] | ? | 12.9% | >57
Cn1cc(-c2nc3cncnc3n(Cc3ccc(F)cc3)c2=O)c2ccccc21 | 4.5% | ? | 19.5% | >57
C=C1CC[C@H]2C(C)(C)[C@H](O)CC[C@]2(C)[C@@H]1COc1ccc2ccc(=O)oc2c1 | 55.8% | ? | -3.0% | >57
COc1ccc(CCNC(=O)CSc2nc(N)c(C#N)c(-c3cccs3)c2C#N)cc1OC | 52.6% | ? | 1.0% | >57
COC(=O)NC(CC(C)=O)c1ccc(Cl)cc1 (stereo not given) | . | -8.7%[8 µM] | . | .
CN1CCN(CCCN2c3ccccc3Sc3ccc(Cl)cc32)CC1 | 60.9%[12.8 µM] | 25.1µM* | -1.6%[12.8 µM] | >57
C#CCCCO/N=C1/C[C@@H](O)[C@@H](O)[C@@H]2[C@@H]3C(=O)N(Cc4ccc5c(c4)OCO5)C(=O)[C@H]3CC[C@@H]12 | . | 6.8%[8 µM] | . | .
COc1ccc(S(=O)(=O)Cc2ccc(C(=O)NCc3cccs3)o2)cc1 | 3.98µM*[single pt active] | -10.7% | 8.3% | >57
C=Cc1ccccc1 | -6.5% | -6.6% | 14.3% | .
CC(C)(C)c1cc(O)c(C(C)(C)C)cc1O | -6.2% | ? | -0.6% | >57
O=C(O)c1cccc(CN2CCCCC2)c1 | -2.3%[5.75 µM] | 1.2%[8 µM] | 0.4%[5.75 µM] | >57
O=C(NCCN1CCC(Cc2ccccc2)CC1)C1CCCN(S(=O)(=O)c2cnc[nH]2)C1 (stereo not given) | 3.98µM*[single pt active] | -3.3% | 11.5% | >57
COC(=O)c1cc(-c2ccc(OC)c(OC)c2)on1 | 10.2% | -2.2% | 0.1% | >57
CCCCN(CC)CCNC(=O)c1cc2c(C)nc3ccccc3c2o1 | 11.5% | 12.6µM* | 2.5% | >57
COc1cc2c(cc1OC)-c1c(O)c(OC)cc3c1[C@@H](C2)N(C)CC3 | 18.7% | -36.3% | 10.8% | >57
COc1ccc(C(=O)NCC(=O)NC2=NCCS2)cc1 | 3.98µM*[single pt active] | 3.5% | 13.2% | >57
CC(CN1CCCCC1)OC(=O)c1ccc2c(c1)OCO2 (stereo not given) | -10.1% | -3.5% | -1.1% | >57
CCCCn1c(=S)[nH]c2c(oc3ccc(Cl)cc32)c1=O | 6.31µM* | 22.0% | 1.0% | >57
NCCSCc1ccccc1Cl | -8.5%[5.75 µM] | -4.5%[8 µM] | -2.4%[5.75 µM] | >57
COc1cc(N)c(Cl)cc1C(=O)N[C@H]1CCN(CCCOc2ccc(F)cc2)C[C@@H]1OC | 95.6% | ? | 1.4% | >57
CN1/C(=C/C(=O)c2nc(S(C)(=O)=O)ncc2Cl)C(C)(C)c2ccccc21 | 31.8% | 12.6µM* | -1.6% | >57
